Assay results: ChEMBL document CHEMBL3988442, “University of Dundee, Small-Polar-MMV Screening Library” (2021)

Legend:
[1] = molecular target: T1, Aspartate--tRNA(Asp/Asn) ligase (Mycobacterium tuberculosis (strain ATCC 25618 / H37Rv)) (UniProt P9WFW3); assay: Assay for Asp RNA synthetase-1 from Mycobacterium tuberculosis; assay type: functional; set-up: scale not given: direction of the effect not stated beside the values; conditions: 30 µM; also: in the data most compounds retested in dose-response had high values
T1 sequence (whole entry): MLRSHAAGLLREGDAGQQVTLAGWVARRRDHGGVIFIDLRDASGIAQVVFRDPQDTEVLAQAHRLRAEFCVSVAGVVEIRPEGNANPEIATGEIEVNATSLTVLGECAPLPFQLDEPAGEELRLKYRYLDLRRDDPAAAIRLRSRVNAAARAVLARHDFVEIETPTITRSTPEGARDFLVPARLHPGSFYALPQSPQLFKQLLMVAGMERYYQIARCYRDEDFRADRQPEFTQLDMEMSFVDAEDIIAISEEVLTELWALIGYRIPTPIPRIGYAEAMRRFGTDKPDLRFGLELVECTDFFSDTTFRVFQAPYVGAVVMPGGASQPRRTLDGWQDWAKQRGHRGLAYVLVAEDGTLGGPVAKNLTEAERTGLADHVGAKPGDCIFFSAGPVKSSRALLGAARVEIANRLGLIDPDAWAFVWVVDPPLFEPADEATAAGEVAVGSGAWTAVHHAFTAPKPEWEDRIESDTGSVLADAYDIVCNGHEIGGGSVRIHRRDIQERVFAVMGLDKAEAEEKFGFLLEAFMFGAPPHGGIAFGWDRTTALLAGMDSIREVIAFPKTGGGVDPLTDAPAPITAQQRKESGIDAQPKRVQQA

[2] = molecular target: Shiga toxin 2 (Escherichia coli O157:H7) (UniProt P09385+P09386); assay: E. coli 0.157:H7 Shiga Toxin SOP - stx2 screening assay; assay type: functional; set-up: scale not given: direction of the effect not stated beside the values; conditions: 30 µM

CC(C)N(C)CCCNC(=O)c1cnc(-c2ccccc2)nc1
Percent Effect [1]: 3.09%
Percent Effect [2]: -37.7%

COc1ccccc1CC(=O)NS(=O)(=O)c1cncc(Br)c1
Percent Effect [1]: -6.19%
Percent Effect [2]: 10.1%

COc1cccc(CN2CCN(C(=O)CN3CCOCC3)CC2)n1
Percent Effect [1]: -3.48%
Percent Effect [2]: -2.5%

Cc1cnn(CCC(=O)N2C[C@H]3CC[C@@H]2CN(CC(=O)N(C)C)C3)c1
Percent Effect [1]: 4.25%
Percent Effect [2]: -21.6%

COc1cccc(COCC(=O)N2CCCC(N3CCCC3)CC2)c1 (stereo not drawn)
Percent Effect [1]: -5.12%
Percent Effect [2]: 12.6%

Clc1ccccc1-c1nc(CNC2CCc3ncnn3C2)cs1 (stereo not drawn)
Percent Effect [1]: -0.745%
Percent Effect [2]: -6.39%

Cc1cnn(C2CCCN(C(=O)c3sccc3C#N)C2)c1 (stereo not drawn)
Percent Effect [1]: 1.95%
Percent Effect [2]: -36.4%

CC(C)N1CC(C(=O)NCc2ccnc(-n3cccn3)c2)CC1=O (stereo not drawn)
Percent Effect [1]: -0.3%
Percent Effect [2]: -49.1%

CC(NC(=O)c1nc(=O)[nH][nH]1)c1ccc(OCC2CC2)c(F)c1 (stereo not drawn)
Percent Effect [1]: -2.07%
Percent Effect [2]: 5.49%

c1coc(CN2CCCC3(COCCN(Cc4c[nH]nn4)C3)C2)c1 (stereo not drawn)
Percent Effect [1]: 2.45%
Percent Effect [2]: 4.89%

O=C(Nc1ccc(F)cc1)N1C[C@H]2CC[C@@H]1CN(Cc1cccnc1)C2
Percent Effect [1]: 0.632%
Percent Effect [2]: -26.1%

Cc1cccc(C2(CNC(=O)CCN3C(=O)CCC3=O)CCCC2)c1
Percent Effect [1]: -4.05%
Percent Effect [2]: 9.87%

CC(C)c1nc(C2CCCN(C(=O)CCCn3cncn3)C2)no1 (stereo not drawn)
Percent Effect [1]: 9.5%
Percent Effect [2]: 9.71%

CC(C)c1nn(C)c(N2CCOCC2)c1CNC(C)c1cccs1 (stereo not drawn)
Percent Effect [1]: -0.59%
Percent Effect [2]: 33.2%

Cc1nc[nH]c1-c1nc2cc(S(=O)(=O)N3CCCC3)ccc2n1C
Percent Effect [1]: 1.21%
Percent Effect [2]: 0.151%

Cc1ccc(C2CCCN2Cc2nc3c(cnn3C)c(=O)[nH]2)cc1C (stereo not drawn)
Percent Effect [1]: -1.66%
Percent Effect [2]: -9.34%

Cc1nc(C)n(C2CCCN(C(=O)CCc3ccncc3)C2)n1 (stereo not drawn)
Percent Effect [1]: -6.6%
Percent Effect [2]: 11.7%

CCS(=O)(=O)Nc1ccc(C(=O)NCCCN2CCCC2)cc1
Percent Effect [1]: 8.39%
Percent Effect [2]: -19%

Cc1nc(C2CCCN2C(=O)c2cc3c(s2)CCCC3)no1 (stereo not drawn)
Percent Effect [1]: -1.23%
Percent Effect [2]: 23.4%
